Source: PubChem (several laboratories)
Peg3 promoter: Peg3 promoter activity inhibition | AID 588405 | inhibition, % at 20 µM | 1.7% of 360,000 active | HeLa PEG-Prom luciferase reporter, luminescence, overnight;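 active means inhibition of at least 50% at 20 µM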
MITF TRPM1 inh: reduces MITF-dependent TRPM1 promoter luciferase signal. 0.83% of 330,000 active. AID 488899. inhibition, % at 12.5 µM. SK-MEL-5 TRPM1 promoter luciferase, 24 h;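 active means mean inhibition across replicates of 60% or more, whatever share of single replicates reaches that level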
KKLEB tox: counter-screen for CF NF-kB inhibitors: cytotoxicity; activity change (cytotoxicity), % at 5 µM; AID 602141; KKLEB CF airway cells viability, ATPlite luminescence, overnight; active compounds read low; cells stimulated with P. aeruginosa culture filtrate; 0.36% of 360,000 active;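 active means corrected activity change at or below -50% at 5 µM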
ABHD5-PLIN5 inh: blocks binding of human ABHD5 to perilipin-5; Q00G26+Q8WTS1; inhibition, % at 4 µM; 0.78% of 360,000 active; AID 602281; Split G. princeps luciferase complementation, luminescence, 4 h;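 active means inhibition above the mean inhibition across every tested compound plus 3 SD, cut at about 22% in these data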
Target sequence (Q00G26 whole entry, looked up): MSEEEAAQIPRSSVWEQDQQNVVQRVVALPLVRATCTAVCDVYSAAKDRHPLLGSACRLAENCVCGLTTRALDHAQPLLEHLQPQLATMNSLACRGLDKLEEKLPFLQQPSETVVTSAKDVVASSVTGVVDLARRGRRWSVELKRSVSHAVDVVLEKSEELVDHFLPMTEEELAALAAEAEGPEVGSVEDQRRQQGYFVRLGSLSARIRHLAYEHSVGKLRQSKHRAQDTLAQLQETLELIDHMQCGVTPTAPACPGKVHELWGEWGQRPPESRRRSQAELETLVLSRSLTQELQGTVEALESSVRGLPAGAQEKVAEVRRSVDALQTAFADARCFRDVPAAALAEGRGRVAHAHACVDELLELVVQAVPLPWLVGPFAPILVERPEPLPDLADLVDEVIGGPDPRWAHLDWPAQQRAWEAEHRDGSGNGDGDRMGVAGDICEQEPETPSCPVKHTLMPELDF
Target sequence (Q8WTS1 whole entry, looked up): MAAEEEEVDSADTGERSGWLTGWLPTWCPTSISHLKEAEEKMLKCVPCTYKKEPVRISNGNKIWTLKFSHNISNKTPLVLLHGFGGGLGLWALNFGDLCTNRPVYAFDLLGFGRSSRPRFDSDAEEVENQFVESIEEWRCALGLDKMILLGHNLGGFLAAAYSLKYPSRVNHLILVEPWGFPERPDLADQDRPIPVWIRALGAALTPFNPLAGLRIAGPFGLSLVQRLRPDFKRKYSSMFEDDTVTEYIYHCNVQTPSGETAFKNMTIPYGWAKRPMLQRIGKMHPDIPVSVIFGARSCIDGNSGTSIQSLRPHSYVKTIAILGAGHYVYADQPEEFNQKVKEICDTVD
HIF-2a block: HIF-2a inhibition. 786-0 RCC cells HIF-2a reporter, luciferase luminescence, overnight. inhibition, % at 18.8 µM. 0.72% of 360,000 active. AID 624352;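 active means inhibition of the luminescence signal of 40% or more relative to plate controls, in a single-dose primary screen at 18.75 µM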
CF NFkB inh: cystic fibrosis NF-kB activation inhibition. KKLEB NF-kB-GFP reporter, PAF-induced, GFP fluorescence overnight. 0.86% of 360,000 active. inhibition, % at 5 µM;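 active means at least 50% inhibition at 5 µM, scaled per plate between neutral and stimulator controls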;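 further: PAF is a Pseudomonas aeruginosa culture filtrate used as stimulus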
ABHD5-PLIN5 conf: ABHD5-PLIN5 interaction inhibition, confirmed. 67% of 2,200 active. AID 651612. biochemical ABHD5-PLIN5 interaction, luminescence. shares compounds with ABHD5-PLIN5 inh. inhibition, % at 4 µM; in the data active means inhibition above about 23%
HNF4 counter: HNF4 split-luciferase signal hit, counter-screen | shares compounds with ABHD5-PLIN5 inh | HNF4 dimerization, luminescence, biochemical | inhibition, % at 4 µM | 77% of 2,200 active | AID 651674;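 active means mean inhibition across replicate wells exceeding the computed hit threshold, cut at about 13% in these data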;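 further: light from luciferase halves that rejoin when HNF4 fusion proteins dimerize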
Large screens that a line does not name were inactive (follow-up assays come after a bar, where shown). A selection: hits, their analogues and other compounds. The true share with any hit is near 3.1%.

COc1cc(/C=C(\C#N)C(=O)NC2CCCCC2C)ccc1OS(=O)(=O)c1ccc(C)cc1 (stereo not given)	ABHD5-PLIN5 inh 38 | ABHD5-PLIN5 conf 67 | HNF4 counter 49
Clc1cccc(C[n+]2cc(-c3ccccc3)n3c2CCC3)c1	none
COc1cc2ccnc(C=NO)c2cc1OC	none (no result: MITF TRPM1 inh)
Cc1ccc(S(=O)(=O)Nc2cc(C)cc(CCNC=O)c2C)cc1	none
CSc1ccc(C(O)c2ncc(-c3cccc(F)c3)[nH]2)cc1 (stereo not given)	none (no result: MITF TRPM1 inh)
Cc1ccc(NS(=O)(=O)c2cccc(C(=O)NNC(=O)c3cccn3C)c2)c(C)c1	none
O=C(NC1CCCCC1)C(c1ccc(C(F)(F)F)cc1)n1c(=O)c(-c2ccco2)nc2ccccc21 (stereo not given)	ABHD5-PLIN5 inh 85 (no result: Peg3 promoter, MITF TRPM1 inh, KKLEB tox, CF NFkB inh) | ABHD5-PLIN5 conf 90 | HNF4 counter 13
O=C1c2cc(N3CCCC3)c([N+](=O)[O-])cc2C(=O)N1c1ccccc1	none
O=C(O)c1ccccc1C(=O)Nc1cccc([N+](=O)[O-])c1	none
CN(C)Cc1ccccc1C(O)(c1ccccc1)c1ccccc1	none
C=CCNc1oc(-c2cccc(Cl)c2)nc1C#N	ABHD5-PLIN5 inh 24 | ABHD5-PLIN5 conf 47 | HNF4 counter 41
c1ccc(-c2ncc(CSc3nncn3-c3ccccc3)s2)cc1	none
Cc1cccc(C)c1-c1ccc(CN2C(CC(C)C)C(=O)N(Cc3cn(CC4CCCCC4)nn3)CCS2(=O)=O)cc1 (stereo not given)	none
CC(C)Cc1ccc(CN2CCCC(NC(=O)CCN3CCCCC3=O)C2)cc1 (stereo not given)	none
CCSc1ccc2c(c1)N(CCCN1CCN(C)CC1)c1ccccc1S2	Peg3 promoter 57, ABHD5-PLIN5 inh 24 | ABHD5-PLIN5 conf 36 | HNF4 counter inactive
COc1ccc(C(C(=O)Nc2ccc3c(c2)OCCO3)n2c(=O)c(-c3ccco3)nc3ccccc32)cc1 (stereo not given)	ABHD5-PLIN5 inh 78.5 (no result: Peg3 promoter, MITF TRPM1 inh, KKLEB tox, CF NFkB inh) | ABHD5-PLIN5 conf 38.4 | HNF4 counter inactive
O=C1S/C(=C/c2ccc(N3CCOCC3)o2)C(=O)N1Cc1c(F)cccc1Cl	ABHD5-PLIN5 inh 25 | ABHD5-PLIN5 conf 23 | HNF4 counter 36
Cc1cc(C)c2c(=O)n(CC(=O)Nc3ccc(Cl)cc3)sc2n1	ABHD5-PLIN5 inh 76 | ABHD5-PLIN5 conf 41 | HNF4 counter 108
O=[N+]([O-])/C=C/c1cn(Cc2ccc(F)cc2)c2ccccc12	Peg3 promoter 53, ABHD5-PLIN5 inh 57 | ABHD5-PLIN5 conf 92 | HNF4 counter 68
COc1ccc(NC(=O)C(c2ccc(C#N)cc2)n2c(=O)c(-c3ccco3)nc3ccccc32)cc1 (stereo not given)	ABHD5-PLIN5 inh 23.6 (no result: Peg3 promoter, MITF TRPM1 inh, KKLEB tox, CF NFkB inh) | ABHD5-PLIN5 conf 22.4 | HNF4 counter inactive
CN1CCN(C2=Cc3ccccc3Sc3cc(F)ccc32)CC1	ABHD5-PLIN5 inh 23 | ABHD5-PLIN5 conf inactive | HNF4 counter inactive
C=CCn1c(=S)[nH]c2scc(-c3ccc(C)o3)c2c1=O	ABHD5-PLIN5 inh 32 | ABHD5-PLIN5 conf inactive | HNF4 counter 66
CCN(CC)CC(=O)Nc1ccc(-c2nc3cc(NC(=O)CN(CC)CC)ccc3o2)cc1	none
COc1cc(C2/C(=C(\O)c3ccc4c(c3)OCCO4)C(=O)C(=O)N2Cc2ccco2)cc(OC)c1OC (stereo not given)	ABHD5-PLIN5 inh 29 | ABHD5-PLIN5 conf inactive | HNF4 counter inactive
N#Cc1ccccc1OCc1cn(CC(=O)c2ccc(O)cc2)nn1	ABHD5-PLIN5 inh 31 | ABHD5-PLIN5 conf 66 | HNF4 counter 39
COc1ccc(CC(=O)NCC2CCCN(Cc3ccccc3Cl)C2)cc1 (stereo not given)	none
CS(=O)(=O)c1ccc(C(=O)OCC(=O)N2CCOCC2)cc1[N+](=O)[O-]	none (no result: MITF TRPM1 inh)
CCCCC1C(=O)N(c2ccccc2)N(c2ccccc2)C1=O	none
CCC1CCCCN1C(=O)CCc1nnc(Cc2cc(OC)ccc2OC)o1 (stereo not given)	none
COc1ccccc1-c1cc(C(=O)Nc2sc3c(c2C#N)CCC(C)C3)c2ccccc2n1 (stereo not given)	none
O=C1C=CC(=Nc2ccc3c(c2)Cc2cc(F)ccc2-3)O1	ABHD5-PLIN5 inh 28.5 | ABHD5-PLIN5 conf 33.4 | HNF4 counter 59.5
CN(C)c1ccc(CN2CCC(C(=O)NC(c3ccc(F)cc3)c3ccc4ccccc4n3)CC2)cc1 (stereo not given)	none (no result: MITF TRPM1 inh)
CN1CCN(C2=Cc3ccc(Cl)cc3Sc3ccc(F)cc32)CC1	ABHD5-PLIN5 inh 29 | ABHD5-PLIN5 conf inactive | HNF4 counter inactive
COc1ccc(/C=C\C(=O)c2c(O)ccc3c(C)cc(=O)oc23)cc1	ABHD5-PLIN5 inh 47 | ABHD5-PLIN5 conf 61 | HNF4 counter 44
CN(CC(=O)Nc1cccc(F)c1)C(=O)c1csc2c1CCCC2	none
Cc1cc(C)c2c(=O)n(CC(=O)Nc3cccc(F)c3)sc2n1	ABHD5-PLIN5 inh 44 | ABHD5-PLIN5 conf 41 | HNF4 counter 109
O=S(=O)(SC1=NCCN1)c1ccccc1	none
C=CCc1cc(/C=C/c2nc(O)c([N+](=O)[O-])c(=O)[nH]2)cc(OC)c1O	ABHD5-PLIN5 inh 27 | ABHD5-PLIN5 conf 42 | HNF4 counter 32
CC(=O)c1ccc(Nc2nc(C(N)Cc3ccc(C(F)(F)F)cc3)cs2)cc1 (stereo not given)	none (no result: MITF TRPM1 inh)
Cc1ncccc1C(=O)N1CCCC(c2cc(C(=O)Nc3ccc(C(C)(C)C)cc3)no2)C1 (stereo not given)	none (no result: MITF TRPM1 inh)
COc1ccc(NC(=O)C(c2ccccc2)n2c(=O)c(-c3ccco3)nc3ccccc32)cc1 (stereo not given)	ABHD5-PLIN5 inh 23.3 (no result: Peg3 promoter, MITF TRPM1 inh, KKLEB tox, CF NFkB inh) | ABHD5-PLIN5 conf 32.7 | HNF4 counter inactive
O=C(NC1CCCCC1)C(C1CC1)n1c(=O)c(-c2ccco2)nc2ccccc21 (stereo not given)	ABHD5-PLIN5 inh 66 (no result: Peg3 promoter, MITF TRPM1 inh, KKLEB tox, CF NFkB inh) | ABHD5-PLIN5 conf 71 | HNF4 counter 34
CCOc1ncccc1C(=O)NNC(=O)c1csc(N2CCOCC2)n1	none
CC1(C(=O)NCc2ccc(C(F)(F)F)cc2)CCN1Cc1ccc(-c2ccccc2)o1 (stereo not given)	ABHD5-PLIN5 inh 31 (no result: MITF TRPM1 inh) | ABHD5-PLIN5 conf inactive | HNF4 counter 25
COc1ccc(NC(=O)CC2SC(N3CCCC3)=NC2=O)cc1Cl (stereo not given)	none
Cc1nc(SCC(=O)N(C)Cc2ccco2)c2c(C)c(C)sc2n1	ABHD5-PLIN5 inh 32 | ABHD5-PLIN5 conf inactive | HNF4 counter 22
Cc1ccc(NC(=O)Cn2sc3nc(C)cc(C)c3c2=O)c(Cl)c1	ABHD5-PLIN5 inh 65 | ABHD5-PLIN5 conf inactive | HNF4 counter 98
COc1cc(/C=N/N=C(N)N)ccc1OCc1ccc(Cl)cc1	Peg3 promoter 103, MITF TRPM1 inh 89, ABHD5-PLIN5 inh 24 | ABHD5-PLIN5 conf inactive | HNF4 counter inactive
CCN(CC)CCOCCOC(=O)C1(c2ccccc2)CCCC1	ABHD5-PLIN5 inh 58 | ABHD5-PLIN5 conf 77 | HNF4 counter 36
